Screening data deposited in PubChem by several laboratories.
In the library only some 1.5% were active in any assay of this set; here they are far more common.
Measles CPE: protection of cells from measles virus | Measles virus-infected cells, CPE protection, absorbance | actives 1.5% (n = 140,000) | AID 841 | protection (pct of control), % at 4 µM; in the data active = protection mostly above about 24%, no sharp cut-off; inactive = mostly below about 26%
cytoskel mod: modifiers of cytoskeleton assembly; HUVEC TNFa F-actin phalloidin imaging, high content; inhibition, % at 2 µM; actives 0.18% (n = 91,000); AID 836;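 active = inhibition above the batch mean plus 3 SD and confirmed as a hit by visual image inspection, cut at about 30% in these data, passing the limit was not always enough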
* = called active by the depositor; / = not tested or not shown.

SMILES	Measles CPE	cytoskel mod
ClC(Cl)(c1nnnn1-c1ccccc1)c1nnnn1-c1ccccc1	7	/
O=C(CN1CCN(Cc2ccccc2Cl)CC1)N/N=C/C=C/c1ccccc1[N+](=O)[O-]	7	/
CCCc1nc2sc3c(=O)n(N)cnc3c2c2c1CCCC2	25	/
CCOC(=O)C1CCC(CN(Cc2ccccc2)S(=O)(=O)c2ccc([N+](=O)[O-])cc2)CC1 (stereo unspecified)	4	/
CN(CCOC(=O)c1ccc2c(c1)OCCO2)C(C)(C)C	88*	/
COc1ccc2[nH]c(=O)c(CN(CCN(C)C)C(=O)NCc3ccccc3)cc2c1	24	20
CCN(CC)C(=O)c1ccc2c(c1[N+](=O)[O-])C(=O)c1ccccc1C2=O	16	/
Cc1ccc(-c2[nH]n3c(=O)c4c(nc3c2C)CCCC4)cc1	31*	3
C=CCc1ccccc1OCC(O)CN(C(C)C)C(C)C (stereo unspecified)	6	-4
COc1ccc(C2NC(=O)NC(c3ccccc3)=C2c2nc3ccccc3s2)cc1 (stereo unspecified)	28*	12
Cc1ccc(-c2cc(C#N)c(=O)n(Cc3c(Cl)cccc3Cl)c2)cc1	9	-2
O=C(c1cc(Cl)ccc1[N+](=O)[O-])N1CCc2ccccc2C1	5	/
Cc1ccccc1C(=O)N1CCc2cc(-c3nc(NC(=O)Cc4ccc5c(c4)OCO5)sc3C)ccc21	62*	/
CCn1c(SCC(=O)Nc2nc(-c3ccc(C)cc3)cs2)nnc1-c1ccccc1	29	16
Cc1ccc(/C=C/C(=O)Nc2cc(=O)n(C)c(=O)n2C)o1	16	/
O=C(CSc1cccc2cccc(Cl)c12)NCc1cccs1	5	/
O=C(CSc1nnc(-c2cccs2)n1-c1ccccc1)N1CCCC1	15	-44
COC(=O)COc1ccc(/C=N/NC(=O)c2ccc(N(Cc3ccccc3)S(C)(=O)=O)cc2)cc1	11	/
CC(C)Cn1cc(C(=O)N2CCOCC2)c2c3ccccc3n(C)c2c1=O	40*	-5
CCOc1ccccc1CN1C(=O)NC(C)(c2ccccc2)C1=O (stereo unspecified)	9	-3
O=C(CSc1nnc(-c2cccnc2)n1CCN1CCCCC1)Nc1cccc(Cl)c1	9	/
O=C(O)c1ccc(CSc2nc(-c3ccccc3)cc(C(F)(F)F)n2)cc1	34*	/
CC1(C)CC(=O)C2=C(C1)NC(=O)CC2c1cc(F)ccc1F (stereo unspecified)	28	5
Cc1ccc(OC(=O)c2sc(Cl)nc2C)cc1C	14	/
COc1ccc(NC(=O)Cn2cccc2)cc1Cl	41*	-16
SMILES	Measles CPE	cytoskel mod
O=S(=O)(NCC(c1ccco1)N1CCOCC1)c1ccc(Cl)cc1 (stereo unspecified)	9	/
COC(=O)c1c(NC(=O)CC2SC(N)=NC2=O)sc2c1CCC(C(C)(C)C)C2 (stereo unspecified)	4	/
Cc1ccc(-n2nnnc2SCC(=O)Nc2sccc2C#N)cc1	5	/
CCOc1ccc(OCC)c(N=c2oc3c(C)ncc(CO)c3cc2C(N)=O)c1	50*	3
COC(=O)c1ccc(CSc2nc3c(cnn3-c3ccc(C)c(C)c3)c(=O)[nH]2)o1	30*	-17
COC(=O)c1ccc2c(c1)S(=O)(=O)NC(=NCc1ccco1)S2	85*	-36
CC(C)OC(=O)NCCOC(=O)Nc1cccc(Cl)c1	6	25
CC(=O)N1CCc2cc(S(=O)(=O)NCCN3CCC(C)CC3)ccc21	38*	7
O=C(/C=C/c1ccccc1)/C=C/c1ccccc1	6	/
Cc1cc(N2CCCCCC2)nc2ccccc12	17	42
Cn1c(N)c(C(=O)COC(=O)c2cccc(S(=O)(=O)N3CCCCC3)c2)c(=O)n(C)c1=O	8	/
CC1(C)CC(=O)C2=C(C1)NC(=O)CC2c1cccc(F)c1 (stereo unspecified)	43*	-2
Cc1cc(C)c(S(=O)(=O)n2c([N+](=O)[O-])cnc2C)c(C)c1	10	/
CNC(=O)c1ccc(OCc2ccccc2)c(OC)c1	76*	3
CCCCCOc1ccc(Br)cc1/C(C)=N/NC1=NCCN1	14	49*
CC1=C(C(=O)OCc2ccccc2)C(c2ccc(C#N)cc2)NC(=O)N1CCCC(=O)O (stereo unspecified)	31*	/
CCOC(=O)c1c(NC(=O)c2cnn3c2NC(c2cccc(OC)c2)CC3C(F)(F)F)sc2c1CCCC2 (stereo unspecified)	2	/
CC(=O)c1nn(-c2cccc(Br)c2)cc1C(=O)c1ccc(Cl)cc1	8	/
CCC(C(=O)c1ccc2ncccc2c1)c1ccccc1 (stereo unspecified)	4	/
O=C(CN1CCOCC1)Nc1nc(-c2ccc3c(c2)CCN3S(=O)(=O)c2ccccc2)cs1	16	-14
CC(OC(=O)c1ccc([N+](=O)[O-])s1)C(=O)Nc1ncc(Cl)cc1Cl (stereo unspecified)	11	/
O=C(CCC(=O)OCc1ccc(C(=O)Oc2ccccc2)cc1)Nc1cccc2ccccc12	79*	-11
COc1cc(NC(=O)CSc2nccc(C)n2)c(C)cc1[N+](=O)[O-]	10	/
Cc1ccccc1NC(=O)c1cccc(OCc2c(C)noc2C)c1	20	6
Cc1ccc(-n2c(O)c(C=NCc3ccccn3)c3ccccc3c2=O)cc1C	21	/
SMILES	Measles CPE	cytoskel mod
Cc1ccc(N2CCN(C(=O)c3ccccc3NC(=O)/C=C\C(=O)O)CC2)cc1	3	-13
CCCCNc1ccc(S(=O)(=O)c2cccc([N+](=O)[O-])c2)cc1[N+](=O)[O-]	3	/
Cc1nn(C)c(C)c1NC(=O)CSc1nc(-c2ccccc2Cl)nc2c1cnn2-c1ccccc1	11	5
O=C1NC(c2ccccc2)=C(c2nc3ccccc3s2)C(c2ccc(F)cc2)N1 (stereo unspecified)	7	-22
COc1ccc(CCN(Cc2cc3cc(C)c(C)cc3nc2Cl)C(=O)C2CC2)cc1	7	-5
Cc1nn2c(COc3ccc(NC(=O)c4ccccc4Cl)cc3)nnc2c2ccccc12	1	/
COc1ccccc1OCc1ccc(C(=O)NN)cc1	11	12
CCCCn1cnc2c1c(=O)[nH]c(=O)n2CCCC	3	35*
Cc1ccc(-c2nn(CC(=O)NCCN3CCOCC3)c(=O)c3ccccc23)cc1	30	10
O=S1(=O)CCC(NC(=S)Nc2ccc(Cl)cc2)C1 (stereo unspecified)	12	/
O=C1CCC(=O)N1c1ccc(CSc2nnnn2C2CCCCC2)cc1	19*	/
COc1ccc(C2=NO[C@@H]3C(=O)N(C4CCCCC4)C(=O)[C@H]23)cc1OC	19	26
Clc1cccc(N/N=C(\Cc2nc3ccccc3[nH]2)c2ccccc2)c1	7	/
O=S(=O)([O-])CCC[n+]1c(SCCCS(=O)(=O)O)sc2ccc(Cl)cc21	35*	/
Cc1ccc(SCC(=O)c2c(C)[nH]c3ccccc23)cc1	41*	/
COc1ccc(-c2nc(NC(=O)c3n[nH]c(=O)c4ccccc34)sc2C)cc1	9	/
CC(=O)c1ccc(-n2c(SCC(=O)c3c[nH]c4ccccc34)nc3ccccc3c2=O)cc1	10	/
CCOC(=O)/C(C#N)=C1/C=CN(C)C(C)=N1	29*	/
CCc1cc(OCCOCCN(C)C)ccc1Cl	5	/
